The results in this text go back to PubChem BioAssay (NCATS).

Inconclusive results are not listed. The source made the active and inactive calls. Calls follow the shape of the dose curve; as a rule, active = well fitted inhibition curve with a large enough effect in the main read-out, with a control signal flat (not every such curve was filed as active); inconclusive = small, poorly fitted or top-dose-only effect, or effect the other way, or a change in a side signal; inactive = no such curve, though single readings can be large or run the other way.

The experiment is described as follows: Nrf2 qHTS screen for inhibitors: Validation (AID 493153).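 As to activity change, negative = inhibition: A549 cells with ARE-driven firefly luciferase reporter reporting Nrf2 activity; % of control where 0% means no effect.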 Conditions: A549 ARE-Fluc reporter, 18-24 h; viability change: measured here: cytotoxicity max response; luciferase luminescence, at 46.1 µM (top of the series); activity change, negative = inhibition: at the top concentration. An excerpt:
NIH Molecular Libraries Probe Production Network [MLPCN] NIH Chemical Genomics Center [NCGC] MLPCN Grant: R03-MH092170-01 Assay Provider: Shyam Biswal, Johns Hopkins University Assay Overview: Nrf2 is a transcription factor that maintains cellular redox homoestasis and protects cells from xenobiotics. Nrf2 binds to the antioxidant response element (ARE) to induce gene expression of a broad spectrum of genes that encode for antioxidants. […] Finding a small molecule that act as an inhibitor of Nrf2 function would represent a novel therapeutic target that could lead to improvement in survival of patients undergoing chemo- and/or radio- therapy. 1. Shibata, T., et al., Genetic Alteration of Keap1 Confers Constitutive Nrf2 Activation and Resistance to Chemotherapy in Gallbladder Cancer. Gastroenterology, 2008. 2. Sjoblom, T., et al., The consensus coding sequences of human breast and colorectal cancers. Science, 2006. 314(5797): p. 268-74.
Assay Protocol Summary: A concentration-response assay was performed with A549 ARE_Fluc cells which are suspended in 5% FBS OPTI-MEM. Five uL were dispensed into 1536-well white TC-treated plate using the Kalypsys dispenser to achieve a density of 5000 cells/well in all columns except column 1. The plate is incubated at 37deg C at 5% CO2 for 2 hours before 23 nL of compounds are added with the Kalypsys pin tool equipped with a 1,536-pin array containing 10-nL slotted pins (FP1S10, 0.457-mm diameter, 50.8 mm long; V&P Scientific). The control compounds Budesonide and Staurosporine are both added at a concentration of 2mM and Budesonide is also added as a 1:10 titration, starting at 200uM, to achieve dose-response. After an 18-24 hour incubation at 37deg C at 5% CO2, 5ul of medium is added to column 1. Afterwards 1ul of 5x of CellTiter-Fluor (Promega) is added to every well. The plate is then incubated at 37deg C at 5% CO2 for 30 minutes before they are read on the ViewLux (Perkin Elmer) for a fluorescent read Ex=405(10)/Em=525(10) for a 3 second exposure, 2x binning, and high gain. Then 3 uL of 3x BugLite is dispensed into all wells and the plate is incubated at ambient room temperature for 15 minutes. Afterwards another ViewLux read is performed using the clear filter to get a luminescent read with the settings of 40 second exposure, 2x binning, and high gain. Cytotoxicity is assessed through the first fluorescent read and then biochemical activity against Nrf2 is measured in the luminescent read.
Consider `Oc1ccc(O)cc1`, for which the “activity change, negative = inhibition” value is -4.88% (inactive) and the viability change is -9.14%.
For `CC1(C)CCC(NC(=O)[C@@H](N)CCC(=O)O)CC1` the same measures were -2.42% (inactive) and 2.98%.
The matching figures for `C[C@]12CC[C@@H]3c4ccc(O)cc4CC[C@H]3[C@@H]1CC[C@@H]2O`: -13.8% (inactive) and 1.87%.
Turning to `Nc1cc(Cl)c(NC2=NCCN2)c(Cl)c1`, the viability change was found to be 1.6% and the “activity change, negative = inhibition” value was 4.74% (inactive).
For `CCCC1O[C@@H]2C[C@H]3[C@@H]4CCC5=CC(=O)C=C[C@]5(C)[C@H]4[C@@H](O)C[C@]3(C)[C@]2(C(=O)CO)O1` (stereo not given in full) the same measures were -3.74% and -83.7% (inactive).
As for `CC(C)COC(=O)OCN1C(=O)CN(CCN2CC(=O)N(COC(=O)OCC(C)C)C(=O)C2)CC1=O`, the “activity change, negative = inhibition” value was -18.6% (inactive) and the viability change is -6.78%.
In the case of `CC(=O)O[C@H]1C[C@@H]2CC[C@@H]3[C@H](CC[C@@]4(C)[C@H]3C[C@H]([N+]3(C)CCCCC3)[C@@H]4OC(C)=O)[C@@]2(C)C[C@@H]1[N+]1(C)CCCCC1`, the “activity change, negative = inhibition” value is -0.169% (inactive) and the viability change was -0.593%.
For `N[C@H](CO)C(=O)O` the same measures were -2.43% (inactive) and 0.276%.
For `N[C@@H](Cc1cnc[nH]1)C(=O)O`, the viability change amounted to 0.846% and the “activity change, negative = inhibition” value is -14.1% (inactive).
With `CCCn1c(=O)[nH]c(=O)c2[nH]cnc21`, the “activity change, negative = inhibition” value is -3.11% (inactive) and the viability change stood at 7.08%.
For `C1CCc2nnnn2CC1` the same measures were -3.98% (inactive) and 4.51%.
The matching figures for `CN1C2CCC1CC(OC(=O)c1c[nH]c3ccccc13)C2` (stereo not given): 8.8% (inactive) and -7.62%.
The matching figures for `O=C(O)c1cc2cc(Cc3cccnc3)ccc2o1`: -3.73% (inactive) and 0.85%.
As to `C[N+]1(CCCCC[N+]2(C)CCCC2)CCCC1`, the “activity change, negative = inhibition” value was 3.24% (inactive) and the viability change amounted to 1.12%.
For `CC(CCc1ccccc1)NCC(O)c1ccc(O)c(C(N)=O)c1` (stereo not given) the same measures were -0.49% (inactive) and -13.8%.
Consider `O=C1CCC(c2ccc(-n3ccnc3)cc2)=NN1`, for which the viability change came to 9.43% and the “activity change, negative = inhibition” value is 0.305% (inactive).
Consider `COC(=O)[C@H]1[C@H]2C[C@H]3c4[nH]c5ccccc5c4CCN3C[C@H]2CC[C@@H]1O`, for which the “activity change, negative = inhibition” value was 5.86% (inactive) and the viability change was -3.55%.
Regarding `CNCCC(Oc1ccccc1C)c1ccccc1` (stereo not given), the “activity change, negative = inhibition” value is 6.44% (inactive) and the viability change came to 3.06%.
The matching figures for `CCC(NC(C)C)C(O)c1ccc(O)c(O)c1` (stereo not given): 10.4% (inactive) and -19.1%.
For `C[C@@H]1C(=O)NC2=Nc3cccc(Cl)c3CN21` the same measures were 7.05% (inactive) and 3.84%.
